Experimental data from PubChem BioAssay (NCATS).
Records with an inconclusive call do not appear. Calls of active or inactive are those of the source. Calls come from the whole dose curve; as a rule, active = well fitted inhibition curve with a large enough effect; inconclusive = small, poorly fitted or top-dose-only effect; inactive = flat fitted curve, though single readings scatter.

System: W2
Test: qHTS profiling for inhibitors of Plasmodium falciparum proliferation (AID 504749); note: nearly all actives have a fitted effect of over 60% in size;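 for activity, negative = inhibition: 0% = DMSO vehicle and full inhibition = artemisinin control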
Conditions: P. falciparum in erythrocytes, SYBR Green DNA, 72 h; series mostly up to 28.7 µM; activity, negative = inhibition: at the top concentration
Summary of the method: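 Infected RBCs, 0.3% parasitemia/2.5% Hct final; cpd 72 h, 37 C, 5% CO2; lysis buffer with saponin/triton/SYBR Green I, o/n RT dark; FI 485/535; norm. to artemisinin (0.29 uM) and DMSO.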
Potency is the fitted concentration of half-maximal effect.

SMILES	activity, negative = inhibition	Potency
O=C(O)CCCCC(=O)O	-2.75% (inactive)	
CCOC(=O)n1ccn(C)c1=S	-4.02% [at 12.8 µM] (inactive)	
COc1cc(NS(C)(=O)=O)ccc1Nc1c2ccccc2nc2ccccc12		2.13 µM (active)
C[C@]12CC[C@@H]3c4ccc(O)cc4CC[C@H]3[C@@H]1CC[C@@H]2O	-2.38% (inactive)	
NCCC(O)(P(=O)(O)O)P(=O)(O)O	-0.0307% (inactive)	
CN1C2CCC1CC(OC(=O)c1c[nH]c3ccccc13)C2 (centres undefined)	2.94% (inactive)	
CO/N=C1\CN(c2nc3c(cc2F)c(=O)c(C(=O)O)cn3C2CC2)CC1CN (centres undefined)		5.36 µM (active)
Oc1c(Cl)cc(Cl)cc1Sc1cc(Cl)cc(Cl)c1O	-4.41% (inactive)	
CC(=O)Oc1ccc(C(=C2CCCCC2)c2ccc(OC(C)=O)cc2)cc1	3.15% (inactive)	
CC(=O)OCC(=O)NCCCOc1cccc(CN2CCCCC2)c1	10.2% (inactive)	
CC(C)NC[C@@H](O)COc1cccc2ccccc12		1.69 µM (active)
CCN(CC)C(=O)N1CCN(C)CC1	2.61% [at 12.8 µM] (inactive)	
Nc1ccc(/C=C/c2ccc(N)cc2S(=O)(=O)O)c(S(=O)(=O)O)c1	1.31% (inactive)	
CCN1CCCC1=O	-0.423% (inactive)	
CCN(CC)CCNC(=O)COc1ccc(Cl)cc1		13.5 µM (active)
Cc1c(F)c(N2CCNC(C)C2)cc2c1c(=O)c(C(=O)O)cn2C1CC1 (centres undefined)	6.48% (inactive)	
CC(C)(Oc1ccc(Cl)cc1)C(=O)O	2.72% (inactive)	

SMILES	activity, negative = inhibition	Potency
C#C[C@]1(OC(C)=O)CC[C@H]2[C@@H]3CCC4=C[C@@H](OC(C)=O)CC[C@@H]4[C@H]3CC[C@@]21C	-15.6% (inactive)	
CCCn1c(=O)[nH]c(=O)c2[nH]cnc21	1.44% (inactive)	
CC(O)C(=O)O (centres undefined)	7.78% (inactive)	
CCCCc1nc(Cl)c(CO)n1Cc1ccc(-c2ccccc2-c2nn[nH]n2)cc1		10.7 µM (active)
O=C(OCCOCCO)c1ccccc1Nc1cccc(C(F)(F)F)c1	-1.42% [at 12.8 µM] (inactive)	
c1ccc(-c2ccc(C(c3ccccc3)n3ccnc3)cc2)cc1 (centres undefined)		5.36 µM (active)
Cc1cccn2c(=O)c(-c3nnn[nH]3)cnc12	6.03% (inactive)	
NCCc1ccn[nH]1	12% [at 12.8 µM] (inactive)	
O=C1OC(c2ccc(O)cc2)(c2ccc(O)cc2)c2ccccc21	-4.21% (inactive)	
CN1C(CCl)Nc2cc(Cl)c(S(N)(=O)=O)cc2S1(=O)=O (centres undefined)	0.871% (inactive)	
COc1cc(C(=S)N2CCOCC2)cc(OC)c1OC	6.59% (inactive)	
C[C@H]1[C@H](NC(=O)/C(=N/OC(C)(C)C(=O)O)c2csc(N)n2)C(=O)N1S(=O)(=O)O (stereo in doubt)	12.3% [at 12.8 µM] (inactive)	
NCCCC[C@H](N[C@@H](CCc1ccccc1)C(=O)O)C(=O)N1CCC[C@H]1C(=O)O	0.609% [at 12.8 µM] (inactive)	
CC(C)(CO)[C@@H](O)C(=O)NCCCO	2.31% (inactive)	
Cc1ccnc(NS(=O)(=O)c2ccc(N)cc2)n1	7.29% [at 12.8 µM] (inactive)	
CNCCC(Oc1ccccc1C)c1ccccc1 (centres undefined)		3.79 µM (active)
Nc1ccc(C(=O)O)cc1	0.309% (inactive)	
